In the supplement of paper PMC8728848:
About 410 targets per protein were measured; listed, in parts, are those with the strongest signals and a random draw of the rest.

Key:
Assay in all cases: glycan array binding signal (z-score within array); higher = stronger binding
Details in all cases: glycan notation: IUPAC condensed, linker removed
[1] = target: Fuc(a1-2)Gal(b1-3)GlcNAc(b1-3)[Neu5Ac(a2-6)Gal(b1-4)GlcNAc(b1-6)]Gal(b1-4)Glc
Procedure, shortened: (§1)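 The binding signal is a Z-score computed within each array and averaged over linkers. Arrays of the same protein sequence at different concentrations or buffers were also averaged together. Data originate from 3228 arrays in the Consortium for Functional Glycomics database, kept only where the protein sequence was available.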

[2] = target: Fuc(a1-2)Gal(b1-4)GlcNAc(b1-3)Gal(b1-4)GlcNAc(b1-2)Man(a1-3)[Fuc(a1-2)Gal(b1-4)GlcNAc(b1-3)Gal(b1-4)GlcNAc(b1-2)Man(a1-6)]Man(b1-4)GlcNAc(b1-4)GlcNAc
Procedure, shortened: as §1

[3] = target: Fuc(a1-2)Gal(b1-4)GlcNAc(b1-3)GalNAc
Procedure, shortened: as §1

[4] = target: Fuc(a1-2)Gal6S(b1-3)GlcNAc
Procedure, shortened: as §1

[5] = target: Fuc(a1-2)[Gal(a1-3)]Gal(b1-4)GlcNAc
Procedure, shortened: as §1

[6] = target: Fuc(a1-2)[Gal(a1-3)]Gal(b1-4)GlcNAc(b1-2)Man(a1-3)[Fuc(a1-2)[Gal(a1-3)]Gal(b1-4)GlcNAc(b1-2)Man(a1-6)]Man(b1-4)GlcNAc(b1-4)GlcNAc
Procedure, shortened: as §1

[7] = target: Fuc(a1-2)[GalNAc(a1-3)]Gal(b1-4)GlcNAc
Procedure, shortened: as §1

[8] = target: Fuc(a1-2)[GalNAc(a1-3)]Gal(b1-4)GlcNAc(b1-2)Man(a1-3)[Fuc(a1-2)[GalNAc(a1-3)]Gal(b1-4)GlcNAc(b1-2)Man(a1-6)]Man(b1-4)GlcNAc(b1-4)GlcNAc
Procedure, shortened: as §1

[9] = target: Fuc(a1-2)[GalNAc(a1-3)]Gal(b1-4)[Fuc(a1-3)]GlcNAc
Procedure, shortened: as §1

[10] = target: Fuc(a1-2)[GalNAc(a1-3)]Gal(b1-4)[Fuc(a1-3)]GlcNAc(b1-3)GalNAc
Procedure, shortened: as §1

[11] = target: Fuc(a1-3)[Gal(b1-4)]GlcNAc(b1-2)Man(a1-3)[Fuc(a1-3)[Gal(b1-4)]GlcNAc(b1-2)Man(a1-6)]Man(b1-4)GlcNAc(b1-4)GlcNAc
Procedure, shortened: as §1

Gal(a1-3)Gal = target: Gal(a1-3)Gal
Procedure, shortened: as §1

Gal(a1-4)Gal(b1-4)Glc = target: Gal(a1-4)Gal(b1-4)Glc
Procedure, shortened: as §1

Gal(b1-3)GalNAc = target: Gal(b1-3)GalNAc
Procedure, shortened: as §1

[12] = target: Gal(b1-3)GalNAc(b1-4)Gal(b1-4)Glc
Procedure, shortened: as §1

[13] = target: Gal(b1-3)GlcNAc(b1-3)Gal(b1-4)GlcNAc
Procedure, shortened: as §1

[14] = target: Gal(b1-3)GlcNAc(b1-3)Gal(b1-4)GlcNAc(b1-6)[Gal(b1-3)GlcNAc(b1-3)]Gal(b1-4)Glc
Procedure, shortened: as §1

[15] = target: Gal(b1-4)GlcNAc(b1-3)Gal(b1-4)GlcNAc(b1-2)Man(a1-3)[Gal(b1-4)GlcNAc(b1-3)Gal(b1-4)GlcNAc(b1-2)Man(a1-6)]Man(b1-4)GlcNAc(b1-4)[Fuc(a1-6)]GlcNAc
Procedure, shortened: as §1

[16] = target: Gal(b1-4)GlcNAc(b1-3)Gal(b1-4)GlcNAc(b1-2)[Gal(b1-4)GlcNAc(b1-3)Gal(b1-4)GlcNAc(b1-6)]Man(a1-6)[Gal(b1-4)GlcNAc(b1-3)Gal(b1-4)GlcNAc(b1-2)Man(a1-3)]Man(b1-4)GlcNAc(b1-4)GlcNAc
Procedure, shortened: as §1

[17] = target: Gal(b1-4)GlcNAc(b1-3)Gal(b1-4)GlcNAc(b1-3)Gal(b1-4)GlcNAc(b1-2)Man(a1-3)[Gal(b1-4)GlcNAc(b1-3)Gal(b1-4)GlcNAc(b1-3)Gal(b1-4)GlcNAc(b1-2)Man(a1-6)]Man(b1-4)GlcNAc(b1-4)[Fuc(a1-6)]GlcNAc
Procedure, shortened: as §1

[18] = target: Gal(b1-4)GlcNAc(b1-3)Gal(b1-4)GlcNAc(b1-3)Gal(b1-4)GlcNAc(b1-2)[Gal(b1-4)GlcNAc(b1-3)Gal(b1-4)GlcNAc(b1-3)Gal(b1-4)GlcNAc(b1-6)]Man(a1-6)[Gal(b1-4)GlcNAc(b1-3)Gal(b1-4)GlcNAc(b1-3)Gal(b1-4)GlcNAc(b1-2)Man(a1-3)]Man(b1-4)GlcNAc(b1-4)[Fuc(a1-6)]GlcNAc
Procedure, shortened: as §1

B1: DrGal9 (Danio rerio) (protein)
chain: MAFYQQPPYYNPRIPFSGPIQGGLQDGKSIIISGRVLPGANRFHVNLQCGSHSEANVALHFNPRYEDTDYVVNNSYLNRTWGSEERKYESPFAQGQTFTLQILVAQDKYKISTNGRHFMDYKHRIPFTQVDTVAVEGMVEVNSVAFQNPAGFIPPQAGYAPQYAVPPGCGFPAFPSAPNYTIPHKTVMNGGLHPGKNIVINGVVNPNAKSIIFNLCYRSGIAFHYNPRFDENVVVRNTNQMEKWGAEERFGGLPFHKGQPFQVTISCNPQHYNVFVNGKQEHTYKHRYTKLNDIDILEICGDLQLTSVQA
glycan array binding signal (z-score) [1]: -0.123 | glycan array binding signal (z-score) [2]: 3.83 | glycan array binding signal (z-score) [3]: -0.32 | glycan array binding signal (z-score) [4]: -0.391 | glycan array binding signal (z-score) [5]: 0.599 | glycan array binding signal (z-score) [6]: 3.36 | glycan array binding signal (z-score) [7]: -0.391 | glycan array binding signal (z-score) [8]: -0.329 | glycan array binding signal (z-score) [9]: -0.36 | glycan array binding signal (z-score) [10]: -0.336 | glycan array binding signal (z-score) [11]: -0.409 | glycan array binding signal (z-score) (Gal(a1-3)Gal): -0.376 | glycan array binding signal (z-score) (Gal(a1-4)Gal(b1-4)Glc): -0.356 | glycan array binding signal (z-score) (Gal(b1-3)GalNAc): -0.351 | glycan array binding signal (z-score) [12]: -0.117 | glycan array binding signal (z-score) [13]: -0.053 | glycan array binding signal (z-score) [14]: 1.3 | glycan array binding signal (z-score) [15]: 5.22 | glycan array binding signal (z-score) [16]: 0.373 | glycan array binding signal (z-score) [17]: 4.02 | glycan array binding signal (z-score) [18]: 4.33
